# Source: PubChem (National Center for Advancing Translational Sciences (NCATS))
# Most compounds without a hit are left out; they make up all but 1.6% or so of the library.
# KCNH2 3.1 block = KCNH2 3.1 (human) potassium channel inhibition; activity change, % (tested at about 1.8 µM); U2OS KCNH2 3.1, thallium flux FluxOr; active compounds read low; 340,000 compounds, 0.95% hits;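 active = maximum activity change below -70%; inconclusive = maximum activity change from -70% to -50%; inactive = maximum activity change above -50%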;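 note: thallium influx rate constant from kinetic fluorescence after stimulation buffer; % is set by controls: 0 for no effect and ±100 for the full control effect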
#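 Normalized rate constant (relative to positive and negative DMSO controls) derived from a 2 min kinetic fluorescence read after stimulation; U2OS cells expressing the 3.1 isoform via virus at 1.77 x 10^8 /mL.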
# GRP78 ERSR act = induces the endoplasmic reticulum stress response in human glioma cells; AID 602332; 420,000 compounds, 0.02% hits; U87-MG GRP78 promoter luciferase reporter, 16 h; Potency, µM, without a hit: at the top dose activation, actives largely listed as activators; active = well fitted activation curve with a large enough effect; inconclusive = small, poorly fitted or top-dose-only effect; inactive = no such curve, though single readings can be large or run the other way; note: potency is the fitted concentration of half-maximal effect; series mostly up to about 76 µM; % of control where 0% means no effect; nearly all actives have a fitted effect of over 35% in size
#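 Stably transfected U87-MG glioma cells carrying a GRP78-based luciferase sensor; 16 h compound incubation. Luminescence end-point read 10 min after Bright-Glo addition at room temperature.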
# gsp antag = gsp mutant antagonism; gsp-mutant cells, cAMP HTRF, 30 min; Potency, µM (titrated, usually from 76.9 µM), for the others: at the highest dose activity change, negative = inhibition, usual class: inhibitors; 340,000 compounds, 0.4% hits; calls by dose curve; cell line not stated here;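 note: intracellular cAMP measured with PDE inhibitor Ro 20-1724 present during compound exposure; potency is the fitted concentration of half-maximal effect; % is set by controls: 0 for no effect and ±100 for the full control effect; nearly all actives have a fitted effect of over 65% in size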
#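 HTRF cAMP measurement after 30 min RT detection following 30 min, 37C compound treatment alongside […] (added as 300 uM solution) in G418-selected cells seeded at 2000/well and grown 16–24 h.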
# Akt phos inh = inhibitors of Akt phosphorylation | Neuro2A IGF-stimulated pAkt S473 HTRF, 20 min; active compounds read low | activity change, % for hits at 50 µM | 360,000 compounds, 0.32% hits | AID 651550; in the data active = activity change below about -80%; inconclusive = mostly about -51% to -80%; note: % is set by controls: 0 for no effect and ±100 for the full control effect
#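 Neuro2A cells in DMEM with 0.5% FBS, overnight at 37 deg C, given compound at single 50 µM final, then IGF (6 nM final) for 20 min at 37 deg C. Lysed; phospho-Akt Ser473 by HTRF after 24 h, 665/615 ratio.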
# gsp ag = agonists of gsp mutant (McCune-Albright syndrome). 340,000 compounds, 0.13% hits. Potency, µM (top dose mostly 76.9 µM), for inactives: at the highest dose activation (cAMP increase), most hits filed as activators. gsp mutant cells, cAMP HTRF, 30 min; active = well fitted activation curve with a large enough effect; inconclusive = small, poorly fitted or top-dose-only effect, or another doubt; inactive = no such curve, though single readings can be large or run the other way; cell line not stated here;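 note: phosphodiesterase inhibitor Ro 20-1724 added with compounds to block cAMP breakdown; potency is the fitted concentration of half-maximal effect; nearly all actives have a fitted effect of over 60% in size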
#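 Cells in DMEM/10% FBS with G418 were pretreated with compounds in DMSO plus […] (300 uM stock) for 30 min at 37C. cAMP was measured by HTRF (cAMP-d2 plus anti-cAMP antibody-K) after 30 min at room temperature.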
# hERG WT inh = blocks the wildtype human KCNH2 potassium channel; 340,000 compounds, 0.37% hits; activity change, % at 1.84 µM; U2OS, BacMam KCNH2, thallium flux FluxOr; active compounds read low; Q12809; AID 720551;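 active = maximum activity change below -70%; inconclusive = maximum activity change between -70% and -50%; inactive = maximum activity change above -50%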; note: % is set by controls: 0 for no effect and ±100 for the full control effect
#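 U2OS cells were transduced with wild-type KCNH2 virus (2.03 x 10^8 / mL) for 4 h at room temperature, then cultured overnight at 37 C. Thallium flux was read with FluxOr dye. Rate constants were normalized to DMSO controls.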
# * hit, by the source's call; i = inactive; ? = inconclusive; . = no result shown; [ ] = another dose, or the depositor's remark.
SMILES,KCNH2 3.1 block,GRP78 ERSR act,gsp antag,Akt phos inh,gsp ag,hERG WT inh
COc1cc(Br)cc(C2C3=C(CCCC3=O)N(c3ccc(F)cc3)C3=C2C(=O)CCC3)c1O,9,-1%,32µM*,i,?,1
O=C(CCc1ccc(S(=O)(=O)N2CCOCC2)cc1)Nc1nc(COc2ccccc2)cs1,5,-6%,28µM*,.,0%,33
CC(=O)NC(Cc1ccccc1)C(=O)N1CCN(C(=O)c2cccs2)CC1 (stereo not given),-94*,-3%,-4%,i,-26%,5
CC(C)c1ccc(C(=O)Nc2ccc(CN3CCOCC3)cc2)cc1,-76*,-4%,1%,i,12%[15.4 µM],9
O=C(NC1CCCc2ccccc21)c1cccnc1 (stereo not given),-5,-1%,7%,i,-31%,-6
COc1ccc(CC2(CO)CCN(C(C)COc3ccccc3)CC2)cc1 (stereo not given),-94*,0%,19%,i,-14%[15.4 µM],-27
CN(CC(=O)Nc1ccc(N2CCOCC2)cc1)C(=O)C12CC3CC(CC(C3)C1)C2,-73*,-5%,-1%,i,-32%,1
CCC(O)CNC(=O)c1cnn(-c2ncc3c(n2)-c2ccccc2CCC3)c1C1CC1 (stereo not given),.,0%,.,.,.,.
COc1ccc(NC(=O)N(CCCN(C)C)Cc2cc3cc(OC)ccc3[nH]c2=O)cc1,1,-5%,3%,i,-33%,0
CSCC[C@H](NC(=O)[C@H](CCC(N)=O)NC(=O)[C@H](CCCCN)NC(=O)[C@H](CCCNC(=N)N)NC(=O)[C@H](Cc1ccc(O)cc1)NC(=O)[C@H](CCCNC(=N)N)NC(=O)[C@H](CO)NC(=O)[C@H](Cc1ccc(O)cc1)NC(=O)[C@H](CO)NC(=O)[C@H](CC(=O)O)NC(=O)[C@@H](NC(=O)[C@@H](N)Cc1ccccc1)[C@@H](C)O)C(=O)N[C@@H](C)C(=O)N[C@H](C(=O)N[C@@H](CCCCN)C(=O)N[C@@H](CCCCN)C(=O)N[C@@H](Cc1ccc(O)cc1)C(=O)N[C@@H](CC(C)C)C(=O)N[C@@H](C)C(=O)N[C@@H](C)C(=O)N[C@H](C(=O)N[C@@H](CC(C)C)C(=O)NCC(=O)N[C@@H](CCCCN)C(=O)N[C@@H](CCCNC(=N)N)C(=O)N[C@@H](Cc1ccc(O)cc1)C(=O)N[C@@H](CCCCN)C(=O)N[C@@H](CCC(N)=O)C(=O)N[C@@H](CCCNC(=N)N)C(=O)N[C@H](C(=O)N[C@@H](CCCCN)C(=O)N[C@@H](CC(N)=O)C(=O)N[C@@H](CCCCN)C(N)=O)C(C)C)C(C)C)C(C)C,.,-5%,.,.,.,.
CCOc1ccc(NC(=O)Nc2ccc(Cc3ccncc3)cc2)cc1,0,-5%,-3%,i,-13%,1
Cc1ccc(C)n1-c1ccc(C(=O)N2CCOCC2)cc1,5,3%,0%,-106%*,22%,5
Cc1ccc(/C=C2/C(=O)c3ccc(C(=O)O)cc3C2=O)o1,3,1%,-40%,i,26%[15.4 µM],-12
COc1ccc2c(c1)OC(C)CN(CCNC(=O)C1CCOC1)C2 (stereo not given),.,-6%,.,.,.,.
Cc1ccc(C(=O)N/C(=C\c2cccs2)C(=O)NCCCn2ccnc2)cc1C,?,4%,-11%,i,21%,-75*
CCOC(=O)N1CCN(C(=O)CSCC(=O)Nc2nc(-c3ccc(C)cc3)cs2)CC1,1,1%,32µM*,i,-4%,4
COc1ccc(Cl)cc1NC(=O)CN(C)C(=O)CN1C(=O)NC(C)(C)C1=O,-2,-5%,10%,i,-2%,14
CCN(CC)c1ccc(N2C(=O)CSC2=S)cc1,-5,-2%,-13%,i,11%[15.4 µM],2
O=C(COc1ncnc2ccccc12)Nc1cc([N+](=O)[O-])ccc1Cl,-14,-2%,.,i,0%[15.4 µM],0
O=C(O)c1[nH]c2ccc([N+](=O)[O-])cc2c1-c1ccccc1,-194*,-5%,8%,i,-39%,0
O=C(O)/C=C/c1ccc2c(c1)S(=O)(=O)N(C1CCCC1)[C@H]2CC(=O)O,.,-4%,.,.,.,.
Cc1c(C(=O)N2CCCC(C)C2)sc2ncnc(NCCN3CCCCC3)c12 (stereo not given),.,-6%,.,.,.,.
CC(=O)c1c(C)[nH]c2ccc(OCC(O)CNCCc3ccccc3)cc12 (stereo not given),.,-1%,.,.,.,.
CCOC(=O)c1c(/N=C/C2C(=O)CC(C)(C)CC2=O)sc2c1CCCC2,20,-1%,2%,i,?,-9
O=C(O)CCSSCCC(=O)O,1,0%,-3%,i,.,5
SMILES,KCNH2 3.1 block,GRP78 ERSR act,gsp antag,Akt phos inh,gsp ag,hERG WT inh
CCOC(=O)C(C)Sc1nc2c(c(=O)[nH]c(=O)n2C)n1CCc1ccccc1 (stereo not given),-33,0%,2%[15.4 µM],-103%*,-33%,29
COC(=O)c1sc(NC(=O)c2c(F)cccc2F)c(C#N)c1C,-6,-4%,-27%,i,-28%,1
O=C(CNC(=O)c1ccccc1F)NCCN1C(=O)S/C(=C\c2ccccc2Cl)C1=O,14,0%,-4%,i,-38%,7
COC(=O)c1cc(Cl)c(NC(=O)/C=C/c2ccc(Cl)cc2)cc1OC,-80*,0%,2%,i,5%,-27
Cc1cnc(C(=O)Nc2cccc3cccnc23)cn1,12,-1%,-7%,-109%*,2%,2
Cc1cccc(CCNC(=O)COc2cc(=O)n(C)c3ccccc23)c1,10,2%,32µM*,i,0%[15.4 µM],-11
COc1ccc(OC)c(C2C(C#N)=C(N)Oc3c2c(C)nn3-c2cccc(Cl)c2)c1 (stereo not given),-94*,-1%,?,i,?,4
Oc1ccc(N=Nc2nc(-c3ccccc3)c(-c3ccccc3)[nH]2)cc1,-19,-4%,28µM*,i,-16%,10
C=CCN(CC=C)c1ccc(/C=C/c2ccnc3ccccc23)cc1,.,4%,.,.,.,.
COC(c1ccc2c(c1)CN(C(=O)Cn1nc(C)c3ccccc3c1=O)CCO2)C1CCCCC1 (stereo not given),.,-2%,.,.,.,.
Cc1ccc(NC(=O)COc2ccc(/C=N/NC(=O)CSCc3ccccc3)cc2)cc1,-10,-3%,-9%,i,1%,4
COc1cc(/C=C2/NC(=O)N(Cc3ccccc3F)C2=O)ccc1O,-104*,3%,-12%,i,-1%[15.4 µM],-5
COc1ccc(-c2nc(CN3CCN(c4ncnc5ccccc45)CC3)c(C)o2)c(OC)c1,20,-4%,32µM*,i,-19%,-2
C=CCC1C=CC(OC(=O)OCC)C(COC(=O)OCC)O1 (stereo not given),.,-3%,.,.,.,.
CCOc1ccc(C(=O)N2CCN(c3cccc(C)c3C)CC2)cc1,-74*,2%,-9%,i,11%,10
COc1ccc(N=Nc2nc3ccc(Br)cc3n2C)cc1,-5,-3%,-30%,-106%*,-1%,-4
CCc1c(C)c2cc(Cl)c(O)c(CN(C)C)c2oc1=O,-88*,1%,4%,i,35%,-7
Nc1nc2ncn(COCCO)c2c(=O)[nH]1,.,-2%,.,.,.,.
COc1ccc(Nc2nnc(SC(C(=O)Nc3cc(C)ccc3C)c3ccccc3)s2)cc1 (stereo not given),-6,-4%,?,i,-6%[15.4 µM],1
